Sfp inh – qHTS Assay for Inhibitors of Bacillus subtilis Sfp phosphopantetheinyl transferase (PPTase) | 310,000 compounds, 3.5% hits | Potency, µM, for the others: largest response in the series, negative = inhibition, most hits filed as inhibitors | AID 1490, 2009 | Biochemical Sfp PPTase activity, qHTS;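 also: the enzyme is Sfp with the accession as filed and its product quenches rhodamine fluorescence; 0% = enzyme reaction without inhibitor and -100% = no enzyme wells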
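Compounds were incubated with enzyme (final 15 nM) for 15 min at room temperature before substrate addition started the reaction. Fluorescence at 525 nm excitation, 598 nm emission was recorded immediately and after 30 minutes.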
RORg inh – qHTS for inhibitors of ROR gamma transcriptional activity | Nuclear receptor ROR-gamma (Mus musculus), P51450 | AID 2551, 2010 | 310,000 compounds, 5.4% hits | Drosophila S2 Gal4-RORgamma UAS-luciferase reporter, 20 h | Potency, µM (highest dose often 53.6 µM), for the others: at the highest dose activity change, negative = inhibition, most hits filed as inhibitors; also: nearly all actives have a fitted effect of over 60% in size
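Stable Schneider cell line, Gal4 DNA-binding domain fused to ROR gamma, UAS-luciferase. Cmpd 1 hr RT → CuSO4 700 uM final → 20 hr RT → luciferase reagent 10 min → luminescence.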
ALDH1A1 block – qHTS Assay for Inhibitors of Aldehyde Dehydrogenase 1 (ALDH1A1); Purified ALDH1A1, NADH fluorescence, propionaldehyde substrate; Potency, µM (doses to about 75.3 µM), without a hit: at the highest dose activity, negative = inhibition, actives largely listed as inhibitors; 220,000 compounds, 7.3% hits; AID 1030, 2008; active = well fitted inhibition curve with a large enough effect, not every such curve was filed as active; inconclusive = small, poorly fitted or top-dose-only effect, or another doubt; inactive = no such curve, though single readings can be large or run the other way;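 also: plate controls were no enzyme wells and a reference inhibitor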
Target sequence (P00352 whole entry, looked up): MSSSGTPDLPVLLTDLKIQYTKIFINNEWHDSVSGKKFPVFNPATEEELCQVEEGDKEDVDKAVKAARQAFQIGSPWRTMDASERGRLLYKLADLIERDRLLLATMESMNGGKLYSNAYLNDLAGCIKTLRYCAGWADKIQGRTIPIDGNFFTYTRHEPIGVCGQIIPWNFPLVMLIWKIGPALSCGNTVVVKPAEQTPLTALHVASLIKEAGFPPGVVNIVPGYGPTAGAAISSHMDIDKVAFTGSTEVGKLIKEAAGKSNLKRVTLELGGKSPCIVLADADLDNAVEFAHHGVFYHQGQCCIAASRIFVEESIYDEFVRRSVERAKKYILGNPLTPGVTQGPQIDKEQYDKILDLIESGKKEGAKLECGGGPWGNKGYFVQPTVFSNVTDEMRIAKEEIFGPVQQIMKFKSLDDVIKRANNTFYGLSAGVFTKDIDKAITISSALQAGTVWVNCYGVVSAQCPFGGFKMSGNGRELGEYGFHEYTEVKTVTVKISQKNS
PLK1 PBD block – qHTS for Inhibitors of PLK1-PDB (polo-like kinase 1 - polo-box domain): Primary Screen; Serine/threonine-protein kinase PLK1 (Homo sapiens), P53350; Plk1 PBD binding of FITC phosphopeptide, fluorescence polarization; Potency, µM, for inactives: max response, negative = inhibition, most hits filed as inhibitors; 360,000 compounds, 2.8% hits; AID 720504, 2013; also: series mostly up to about 57 µM; nearly all actives have a fitted effect of over 65% in size
VP16 counter – VP16 counterscreen qHTS for inhibitors of ROR gamma transcriptional activity | Drosophila S2 Gal4-VP16 UAS-luciferase, luminescence, 20 h | Potency, µM (highest dose often 53.6 µM), without a hit: at the top dose activity, negative = inhibition, actives largely listed as inhibitors | 310,000 compounds, 3.5% hits;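 also: Gal4-VP16 expression switched on by copper sulfate through the metallothionein promoter; nearly all actives have a fitted effect of over 50% in size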
* hit, by the source's call; u = inconclusive; x = no result given; [ ] = dose if it differs, or a comment. The list is not random: actives were taken first. Their share in the collection is about 12%. Unless noted, calls follow the shape of the dose curve; as a rule, active = well fitted curve in the direction sought with a large enough effect; inconclusive = small, poorly fitted or top-dose-only effect, or another doubt; inactive = no such curve, though single readings can be large; an effect the other way counts as inactive or inconclusive. Unless noted, % is scaled to controls: 0 for no effect and ±100 for the full control effect; potency is read from the fitted curve at half-maximal effect.

SMILES | Sfp inh | RORg inh | ALDH1A1 block | PLK1 PBD block | VP16 counter
COc1ccccc1-n1c(SCc2cc(=O)oc3cc(O)ccc23)nc2ccccc2c1=O | 11% | -6% | -19% | -13% | 1%
CCCCCCCCCCCCCCCCCCNC(=O)OCC(COP(=O)([O-])OCC[n+]1ccsc1)OC (centres undefined) | x | x | 5% | x | x
Oc1ccc(C=NC2CCCCC2)c(O)c1 | -14% | 0% | u | -28% | -1%
COc1ccc(CCNC(=O)CC(=O)N/N=C\c2ccc(OCC(N)=O)cc2)cc1OC | x | x | x | -10% | x
NCCSCCc1ccccc1 | x | x | 7%[13.5 µM] | x | x
O=C(N/N=C/C1CCCCC1)c1cc(Cl)ccc1O | 18% | 13µM* | u | 0% | -14%
Cc1cc(NC(=O)CCC(=O)N(CC(=O)NC2CCCC2)c2ccccc2)no1 | 13% | 6% | -8% | -7% | -4%
Cc1ccc(C(CCNC(C)c2cccs2)c2ccco2)cc1 (centres undefined) | 3% | -11% | x | -7% | -11%
O=C1NC2(CCCCC2)C(=O)N1/N=C/c1ccc(O)cc1O | -12% | -1% | u | 21µM* | 4%
CC(Sc1nc(NCc2ccccc2)nc(N(C)C)n1)C(=O)Nc1ccccc1 (centres undefined) | 15% | 42% | -5% | -2% | -9%
COc1ccc(N2CCN(S(=O)(=O)c3cccc4nsnc34)CC2)cc1 | 1% | 16% | 3% | -2% | -3%
Cc1sc2nc(SCC(=O)NCc3ccco3)n(CCc3ccccc3)c(=O)c2c1C | -9% | 13µM* | u | -6% | u
CC(C)C(=O)N1CCN(c2ccccc2NC(=O)c2ccc3c(c2)OCCO3)CC1 | x | x | x | -17% | x
NC(=NCCc1ccccc1)NS(=O)(=O)c1ccccc1F | 15% | -6% | x | -8% | 0%
Cc1onc(-c2ccccc2)c1C(=O)NNC(=S)NC(=O)c1ccc(Cl)cc1Cl | 14% | 4.5µM* | -7% | -8% | 11µM*
N#Cc1c2c(c(=S)n(-c3ccccc3)c1N)CCCC2 | 32µM* | 1% | u | 2.7µM* | -1%
COCc1cc(O)c(O)c(O)c1-c1c(COC)cc(O)c(O)c1O | 7.9µM* | -40% | u | x | -19%
CCN(CC)C(=O)C1=C(C)N(Cc2ccccc2)C(=O)C(CC(=O)NC2CC2)C1 (centres undefined) | x | x | x | -28% | x
COc1ccc(NC(=O)/C(Cl)=C(/Cl)S(=O)Cc2ccccc2Cl)cn1 (centres undefined) | 22µM* | 1µM* | 0.63µM* | 1.5µM* | 4.5µM*
COC(=O)c1ccc2nc(-c3cccc(N)c3)cn2c1 | -9% | 6.3µM* | 1% | -3% | 7.9µM*
CCOC(=O)CCN1C(=O)[C@@H]2[C@H]3C(=CC[C@H]2C1=O)C(=O)[C@H]1O[C@H]1[C@H]3O | -6% | 2.2µM* | u | x | -84%[10 µM]
CC(C)Cc1nc2ccccc2n1CCc1ccccc1 | -12% | 8.9µM* | 6% | -1% | u
CCN(CC)c1ccc(NC(=S)NC(=O)C2CCC2)cc1 | 5% | 1.8µM* | x | -12% | 6.3µM*
O=C(NCCOc1ccccc1Cl)C(=O)NCCOc1ccccc1Cl | 8% | -9% | -1% | -1% | 2%
COc1cccc(N2CCN(C(=O)c3ccc(=O)oc3)CC2C)c1 (centres undefined) | 35µM* | 33% | u | -14% | 0%
SMILES | Sfp inh | RORg inh | ALDH1A1 block | PLK1 PBD block | VP16 counter
COc1cccc(CC(=O)Nc2ccc(S(=O)(=O)Nc3nc(C)cc(C)n3)cc2)c1 | 5% | 35% | 9% | 13µM* | -6%
Cc1cc(/C=C2/NC(=O)NC2=O)c(C)n1-c1ccncc1 | 17% | 24% | -6% | -5% | 10%
CCCC(=O)O[C@]1(C(=O)CCl)[C@H](C)C[C@@H]2[C@H]3CCC4=CC(=O)C=C[C@]4(C)[C@@]3(F)C(=O)C[C@@]21C | 11% | 10µM* | x | x | 4%
O=C(O)c1ccc(-c2ccccc2C(F)(F)F)o1 | 14% | 6% | 5% | 4% | -1%
CCCCn1nnnc1SCC(=O)Nc1ccc2c(c1)OCCO2 | 2% | 4%[10 µM] | 4.5µM* | -10% | 1%
COc1ccccc1NC(=O)N(Cc1ccco1)Cc1cc2c(C)ccc(C)c2[nH]c1=O | -8% | -20% | 18µM* | 0% | 3%
CC1=C(C)C(c2ccccc2)NC(=S)N1 (centres undefined) | 5% | 5µM* | 13µM* | -14% | -93%
O=C(C(=O)N(C1CCCCC1)C1CCCCC1)c1ccccc1 | x | x | x | -6% | x
O=C(NS(=O)(=O)Oc1cccc(Cl)c1Cl)OC[C@@H]1CCCN2CCCCC12 (some centres undefined) | 18% | -3% | 13% | -6% | -4%
COc1ccc(C2=NOC(C(=O)NCc3ccco3)C2)cc1 (centres undefined) | 8% | -44% | 22µM* | -1% | 15%
O=C(O)c1cc(-c2cc3ccccc3o2)nn1-c1ccccc1 | 14% | 12% | u | -7% | -13%
Cc1cc(/C=N/N2CCN(C)CC2)c(C)n1-c1ccc(Cl)cc1 | -17% | -3% | u | -11% | -1%
CC(C)c1ccc(C(C(C(=O)c2ccccc2)N2CCOCC2)N2CCOCC2)cc1 (centres undefined) | x | x | x | -4% | x
COc1cccc(C2=NOC(C(=O)NCc3ccccn3)C2)c1 (centres undefined) | 13% | 26% | 0% | 0% | 1%
N#Cc1c(-c2ccco2)cc(-c2ccccn2)nc1N | u | 10µM* | u | -13% | 11µM*
CC(=O)NS(=O)(=O)c1ccc(NC(=O)c2cc(-c3ccc(C)cc3)nc3ccccc23)cc1 | -3% | u | u | -26% | -3%
O=C1C(c2ccccc2)SC(=Nc2ccccc2)N1S(=O)(=O)c1ccccc1 (centres undefined) | 13µM* | 11% | 3.2µM* | 17µM* | u
COc1ccc(C(=O)/C=C/c2ccsc2)cc1CSCC(=O)O | -1% | 10µM* | x | -17% | 10µM*
